# Test results taken from PubChem BioAssay AID1014 (NMMLSC, 2008).
# Active and inactive are the calls of the source. No stated cut-off is given here; in the data, active means inhibition of mean fluorescence above about 33%; inactive means the rest.
# Assay: quorum sensing inhibitors in bacterial reporter, SAR follow-up, flow cytometry, SAR analogs (AID 1014);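 further: Staphylococcus aureus RN6390 with RNAIII-GFP reporter stimulated by AIP; bacteria incubated with compound for 3 hours at 37 °C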
# Conditions: at 20 µM, stronger effect = higher value; inhibition of percent positive cells: flow cytometry fluorescence, measured here: percent reporter-positive cells
SMILES,inhibition of mean fluorescence,inhibition of percent positive cells [%]
CC1CCN(C(C(=O)NC2CCCCC2)c2cc3c(cc2[N+](=O)[O-])OCO3)CC1 (stereo unspecified),6% (inactive),0.7
Cc1ccc(S(=O)(=O)c2nnn3c2nc(Nc2ccc(C(C)C)cc2)c2ccccc23)cc1,12.6% (inactive),-1.7
COc1ccc(Nc2nc3c(S(=O)(=O)c4ccc(C(C)(C)C)cc4)nnn3c3ccccc23)cc1,-16.7% (inactive),-0.8
COc1ccc(NC(=O)C(c2cc3c(cc2[N+](=O)[O-])OCO3)N2CC(C)CC(C)C2)cc1 (stereo unspecified),49.3% (active),0.5
COc1cc(C(=O)NCC(c2cccnc2)N2CCN(c3ccccc3F)CC2)cc(OC)c1OC (stereo unspecified),-57.3% (inactive),-1.5
CC(=O)c1cc2c(cc1NC(=O)CN1CCOCC1)OCO2,-26.1% (inactive),-1
CCc1c(C(=O)c2ccccc2)oc2c(C)c3oc(=O)cc(C)c3cc12,-0.6% (inactive),-1.3
CC1CCCN(C(C(=O)Nc2ccc(C(C)C)cc2)c2cc3c(cc2[N+](=O)[O-])OCO3)C1 (stereo unspecified),14.1% (inactive),-0.2
O=C(O)c1ccccc1Nc1nc(N2CCCC2)nc(N2CCCC2)n1,10.8% (inactive),-0.3
COc1c(F)c(F)c(C(=O)O)c(Nc2ccc(C)cc2)c1F,9.1% (inactive),-1.6
O=C(O)c1cc(Nc2ccccc2C(=O)O)nc(Nc2ccccc2C(=O)O)n1,2.4% (inactive),-0.3
CC1CCN(CC2CCN(C(=O)Nc3ccc4c(c3)OCCO4)CC2)CC1,-3.7% (inactive),0
Cc1cccc(OCC(=O)Nc2sc3c(c2C#N)CCCC3)c1C,28.1% (inactive),1.4
